Compound activity as filed in PubChem BioAssay.
D2 ag-1: HTS Assay for Allosteric Agonists of the Human D2 Dopamine Receptor: Primary Screen for Agonists; D(2) dopamine receptor (Homo sapiens), P14416; HEK293 T-REx D2 cells, calcium flux agonist mode; activation, % at 2 µM; hit rate 0.53% among 340,000; AID 485358, 2010;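 active = activation over 3 SD above normal in the single-dose calcium agonist read, cut at about 30% in these data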; also: 0% is about no effect
Target sequence (P14416 whole entry, looked up): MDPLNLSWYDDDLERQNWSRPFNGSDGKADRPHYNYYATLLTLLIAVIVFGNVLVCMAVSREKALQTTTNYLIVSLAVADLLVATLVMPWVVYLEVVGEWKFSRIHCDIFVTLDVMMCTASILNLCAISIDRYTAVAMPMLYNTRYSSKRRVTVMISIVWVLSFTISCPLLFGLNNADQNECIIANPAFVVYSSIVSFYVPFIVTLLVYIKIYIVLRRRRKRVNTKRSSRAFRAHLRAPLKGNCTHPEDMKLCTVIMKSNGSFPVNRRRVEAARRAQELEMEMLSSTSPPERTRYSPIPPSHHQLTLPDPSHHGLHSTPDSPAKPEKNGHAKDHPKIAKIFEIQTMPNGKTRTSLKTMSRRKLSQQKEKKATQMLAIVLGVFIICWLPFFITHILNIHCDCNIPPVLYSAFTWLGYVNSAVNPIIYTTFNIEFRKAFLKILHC
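Agonism scored from kinetic calcium signal (1 read/sec, 180 s) following compound pin transfer, after a 10 s baseline. Cells: HEK293 Trex line expressing inducible D2 receptor coupled to calcium, dye-loaded after overnight culture at 30 C.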
D2 PAM-1: Beta-Arrestin HTS for Positive Allosteric Modulators of the Human D2 Dopamine Receptor: Potentiators | DiscoveRx D2 beta-arrestin cells, luminescence, 90 min; 100% = 57 uM dopamine signal | hit rate 0.23% among 360,000 | potentiation, % (test concentration not listed); in the data active = potentiation above about 50%; inconclusive = mostly about 30% to 49%
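D2 cells co-treated with compound plus 50 nM dopamine (EC20) for 90 min at 37 deg C to detect potentiation. Beta-arrestin recruitment was read as enzyme-fragment luminescence after 1 h at ambient temperature. Full response was set by 57 uM dopamine.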
D2 ag-2: Beta-Arrestin HTS for Positive Allosteric Modulators of the Human D2 Dopamine Receptor: Agonists | D(2) dopamine receptor (Homo sapiens), P14416 | DiscoveRx PathHunter D2 beta-arrestin, luminescence, 90 min; 100% = 57 uM dopamine signal | activation, % (no concentration beside the values) | hit rate 0.084% among 360,000; in the data active = activation above about 40%; inconclusive = between about 15% and that limit
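Agonist mode: compounds alone added to overnight-plated D2 PathHunter cells for 90 min at 37 C, with 57 uM final dopamine (EC100) defining full response. Beta-arrestin recruitment detected by chemiluminescent reagent, read after 1 h at ambient temperature.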
Apoferritin bind: qHTS Assay for Identification of Novel General Anesthetics | apoferritin/1-aminoanthracene competitive binding, fluorescence | Potency, µM (top dose mostly 77.5 µM), without a hit: at the top dose activity change, negative = displacement, actives largely listed as inhibitors | hit rate 0.074% among 350,000; active = well fitted inhibition curve with a large enough effect; inconclusive = small, poorly fitted or top-dose-only effect; inactive = no such curve, though single readings can be large or run the other way; also: potency is read from the fitted curve at half-maximal effect; % is scaled to controls: 0 for no effect and ±100 for the full control effect; nearly all actives have a fitted effect of over 20% in size
Target sequence (P02791 2-175 limits assumed): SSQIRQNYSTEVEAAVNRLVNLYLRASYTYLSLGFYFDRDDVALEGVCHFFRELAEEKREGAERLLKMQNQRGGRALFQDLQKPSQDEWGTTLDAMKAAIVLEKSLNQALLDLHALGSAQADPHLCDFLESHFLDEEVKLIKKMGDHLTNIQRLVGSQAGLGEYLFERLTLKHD
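Horse-spleen apoferritin (10 uM) in 50% saturated 1-aminoanthracene in PBS was incubated 10 min at room temperature with compound. Fluorescence (ex 380, em 535 nm) was normalized to free and bound 1-AMA, with concentration-response fitted by a four-parameter Hill equation.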
D2 antagonist: HTS Assay for Allosteric Antagonists of the Human D2 Dopamine Receptor: Primary Screen for Antagonists; D(2) dopamine receptor (Homo sapiens), P14416; HEK293 TREx D2 cells, calcium flux, dopamine EC80; hit rate 2% among 340,000; inhibition, % at 10 µM; AID 485344, 2010; in the data active = inhibition above about 30%; inactive = below that, where a call was filed; also: 0% is about no effect
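Inhibition of EC80 dopamine-driven calcium flux, recorded kinetically, defines activity here; cells are a tetracycline-induced HEK293 T-REx line expressing force-coupled D2.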
D2 PAM-2: HTS Assay for Positive Allosteric Modulators of the Human D2 Dopamine Receptor: Primary Screen for Potentiators; hit rate 0.34% among 340,000; HEK293 T-REx D2, calcium flux, EC20 dopamine potentiation; D(2) dopamine receptor (Homo sapiens), P14416; potentiation, % at 10 µM;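 active = potentiation over 3 SD above the plate norm, cut at about 30% in these data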; also: 0% is about no effect
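Potentiation of an EC20 dopamine calcium response is measured in a force-coupled, tetracycline-inducible Hek293 Trex D2 line. Compound-only kinetic reads over 180 s flag agonists before dopamine addition.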
Numbers without * were called inactive; ? = inconclusive; . = not tested or not shown. Hits are enriched below; roughly 2.5% of the tested compounds scored in any of these assays.

SMILES | D2 ag-1 | D2 PAM-1 | D2 ag-2 | Apoferritin bind | D2 antagonist | D2 PAM-2
N/C(=N\OS(=O)(=O)c1ccc(Br)cc1)c1ccncc1 | 0 | 95* | ? | -7% | -3 | -7
CN(Cc1ccccc1)C(=O)c1ccc(NC(=O)Cc2ccc(NC(=O)C3CCN(C(=O)C4CCC4)CC3)cc2)cc1 | . | . | -1 | . | . | .
COC(=O)c1[nH]c2cc(OC)ccc2c1NC(=O)CCN1CCN(c2ccccc2)CC1 | -1 | -11 | 0 | -10% | 63* | -22
O=C(Nc1ccnn1C1CCN(Cc2ccccc2)CC1)c1ccccc1Cl | -1 | -25 | -7 | -5% | 7 | -24
O=C(c1ccc(S(=O)(=O)Cc2cc(F)ccc2F)c([N+](=O)[O-])c1)N1CCOCC1 | . | -1 | 4 | . | . | .
Nc1c(S(=O)(=O)c2ccccc2)c2nc3ccccc3nc2n1Cc1ccco1 | 5 | -5 | -1 | 250% | 15 | 10
Cc1ccc(NC(=O)C2CCN(S(=O)(=O)c3ccc4c(c3)NC(=O)C(C)S4)CC2)cc1C (stereo unspecified) | 1 | -36 | 0 | -9% | 58* | -20
CCCOc1ccc(/C=C2\SC(N)=NC2=O)cc1OC | -1 | -5 | -1 | -2% | 66* | -10
COc1cc(O)c(C(CCN2CCN(c3ccccc3)CC2)c2ccc(N(C)C)cc2)c(OC)c1 (stereo unspecified) | 1 | -24 | -1 | -1% | 32* | -17
COCC(C)NC(=O)CCS(=O)(=O)c1nc(-c2ccc(OC)cc2)cc(C(F)(F)F)n1 (stereo unspecified) | -1 | -29 | -2 | 4% | -9 | 39*
NC(=O)C1CCN(S(=O)(=O)c2cc3c4c(c2)CCN4C(=O)CC3)CC1 | 0 | 4 | -6 | . | 30* | 3
O=C(COc1ccccc1Cl)Nc1ccc(C(=O)O)cc1NC(=O)COc1ccccc1Cl | 0 | 1 | -7 | 0% | 4 | 7
O=C(NCCN1CCOCC1)c1cc2sccc2n1Cc1ccc(F)cc1 | 0 | -16 | -2 | -11% | 38* | -26
CC1CCN(CCCCOc2ccc([N+](=O)[O-])cc2)CC1 | 0 | -16 | -1 | -15% | 2 | -19
CCCCC(CCC(=O)Nc1ccc(C(=O)OC)cc1)C(=O)O (stereo unspecified) | 1 | -10 | -2 | -11% | 15 | -3
Cc1ccc([N+](=O)[O-])c(OCCCN2CCCCCC2)c1 | 0 | -18 | -4 | -9% | 71* | -27
CCOC(=O)CN1CC23C=CC(O2)C(C(=O)NC2CCCC2)C3C1=O (stereo unspecified) | -1 | 0 | 1 | 15% | -7 | 45*
Cc1ccc(NC(=O)CC2S/C(=N/N=C/C=C/c3ccccc3)NC2=O)cc1Cl (stereo unspecified) | 0 | -1 | -2 | -1% | 10 | 7
C#CCOCCOCCOCCNc1nc(N2CCN(C(=O)[C@H]([C@@H](C)CC)n3cc([C@@H](N)CO)nn3)CC2)nc(N2CCN(C(=O)[C@H](CCCCN)n3cc([C@@H](N)CO)nn3)CC2)n1 | . | -4 | -1 | . | . | .
CCOC(=O)C1CCN(C(=O)CN(c2ccc3c(c2)OCCO3)S(=O)(=O)c2ccccc2)CC1 | -1 | -21 | -4 | . | -1 | -3
Cc1ccc(NC(=O)NCCN2CCCCC2)cc1Cl | 1 | -10 | -2 | -2% | -19 | -28
O=C1Nc2cc(C(=O)N3CCOCC3)ccc2S/C1=C\c1ccccc1 | 1 | -10 | -4 | -14% | 47* | 13
COc1ccc(NS(=O)(=O)c2ccc(S(=O)(=O)N3CCCC3)cc2)cc1 | 0 | -5 | -1 | ? | 0 | 1
Cc1ccccc1NC(=O)NCCCN1CCN(c2ccccc2F)CC1 | . | . | . | -5% | . | -23
OC(CN1CCN(c2ccccn2)CC1)Cn1c2ccc(Cl)cc2c2cc(Cl)ccc21 (stereo unspecified) | 9 | -1 | -6 | 30% | -3 | 3
SMILES | D2 ag-1 | D2 PAM-1 | D2 ag-2 | Apoferritin bind | D2 antagonist | D2 PAM-2
COc1ccc(S(=O)(=O)NCCCO)cc1-c1nnc2c3ccccc3c(C)nn12 | 0 | . | . | -2% | . | 0
Cc1ccc(OCc2ccoc2C(=O)O)cc1C | -1 | -5 | -1 | -9% | 30* | -5
O=[N+]([O-])c1ccc(-c2ccc(C=Nc3cccc4ccccc34)o2)cc1 | -1 | 14 | 0 | -11% | -4 | 4
Cc1ccc(NC(=O)C2C3C=CC4(O3)C2C(=O)N(CCCN2CCOCC2)C4C(=O)NC2CCCCC2)cc1Cl (stereo unspecified) | 1 | -8 | 5 | -11% | 31* | 2
CC(=O)c1ccc(OCC(=O)NC2CCCCCC2)cc1 | 0 | 4 | -1 | . | -3 | 31*
CC(C)NC(=O)c1ccc2c(c1)N(CC(=O)NC1CCCCC1)C(=O)C(C)(C)O2 | 1 | -11 | -2 | 3% | 2 | -12
COc1cc(CN2CCN(Cc3ccc(C)cc3)C(CCO)C2)cc(OC)c1O (stereo unspecified) | 1 | -16 | 3 | -9% | 57* | -18
Cc1ccc(C(=O)NC2CC(=O)N(c3ccc4c(c3)OCCO4)C2)cc1[N+](=O)[O-] (stereo unspecified) | 1 | -7 | -3 | . | 3 | 3
NNC(=O)CN1C(c2ccc(Br)cc2)=Nc2ccc(Br)cc2C1c1ccccc1 (stereo unspecified) | -1 | -11 | -6 | -5% | -3 | 9
CC(C(=O)Nc1ccc(OCc2ccccc2)cc1)N1CCCC1 (stereo unspecified) | 0 | 1 | 3 | ? | 7 | -2
CCSc1c(-c2ccccc2)nc2c(C)cccc2c1C(=O)O | 34* | -12 | 0 | -7% | -1 | -17
Cc1ccsc1C=Nc1ccc(O)cc1 | 0 | 75* | ? | ? | 3 | 1
O=c1c2cc(N3CCOCC3)ccc2[nH]c(=S)n1CCCN1CCN(c2ccccc2F)CC1 | 70* | . | . | 3% | 84* | -28
C[C@H](CO)N1C[C@H](C)[C@H](CN(C)Cc2ccccc2)Oc2c(NC(=O)Nc3ccc(F)cc3)cccc2C1=O | . | -20 | -5 | . | . | .
CCC(C)(C)NC(=O)CN(Cc1ccc2c(c1)OCO2)C(=O)CCC(=O)Nc1cc(C)ccn1 | 0 | -8 | -5 | 3% | 42* | 13
CC(C)CCn1c(=O)[nH]c2ccccc21 | 0 | 2 | -5 | 5% | 3 | 1
CCCN(CCC)c1ccc(/C=C/c2ccc3cc(OCC)ccc3n2)cc1 | 38* | -3 | 1 | -8% | -6 | -4
COc1ccc(Nc2nc(Cl)nc(Nc3ccc(OC)cc3OC)n2)c(OC)c1 | 0 | -4 | 6 | -6% | 51* | -6
